Where “and” joins values, the source holds several entries; their conditions need not be identical. Identical values can stand only once. The panel holds about 83,000 compounds, 20% with a hit somewhere; the sample as a whole holds those more often.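 Values shown are percent growth following 48 h exposure of cells in 96-well plates to a single concentration of compound; below 10 was considered active.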 More than one record can exist for a structure, and the calls need not agree. Calls of active or inactive are those of the source.

In PubChem BioAssay (NCI) one finds growth data, which are given here for 31 molecules.

The subject of the experiment is SK-MEL-28 melanoma. Kind of experiment: NCI-60 one-dose screen, 48 h (100 = growth as untreated, 0 = no growth, -100 = all killed). The following applies: 10 µM unless noted.
For `C/C(=N\NC(=S)N1CC2CCC(CC2)C1)c1ccccn1`, the growth was 37.9% (inactive).

Take `O=C(Nc1cccc(C(F)(F)F)c1)Oc1ccc(Cl)c2cccnc12`: the growth is 58.3% (inactive).

For the molecule `CC(=O)c1c(O)c(C)c(O)c2c1OC1=CC(=O)C(C(C)=O)C(=O)C12C` (stereo unspecified), the growth is 84.4% (inactive).

For the molecule `N=C(N)Sc1cccc[n+]1[O-]`, the growth is 26.1% (inactive).

In the case of `Cc1oc2c(C)c3oc(=O)cc(C)c3cc2c1CCl`, the growth was 93.3% (inactive).

With `COc1ccc(NC(=O)/C(=C/N2C(=O)/C(=C/c3ccc(OC)c(OC)c3)NC2=S)C(C)=O)cc1`, the growth is 77.2% (inactive).

As for `CCCCCCCCCCCC1=NCCCN1CCCC`, the growth is 103% (inactive).

With `CN(C)c1ccc(C(C#N)(c2ccccc2)c2ccc(N(C)C)cc2)cc1`, the growth is 60.2% (inactive).

In the case of `O=C(Nc1ccc(Cl)c(Cl)c1)OCc1ccco1`, the growth is 74.1% (inactive).

Consider `O=C1/C(=C/c2ccccc2)CCC/C1=C\c1ccccc1`, for which the growth was 98.5% (inactive).

Turning to `N#Cc1c2ccccc2nc2ccccc12`, the growth was 132% (inactive).

As to `CCOC(=O)C1(C)CCCC1N` (stereo unspecified), the growth was 109% (inactive).

`Cc1cc(=O)oc2cc(O)cc(O)c12`: the growth was 101% (inactive).

Consider `NNc1cccc([N+](=O)[O-])c1`, for which the growth is 115% (inactive).

With `N#CCc1cccc2ccccc12`, the growth is 94.7% (inactive).

For `CC1(C)N=c2cc3c(cc2N1c1ccc(Cl)cc1)=Nc1ccccc1N3c1ccc(Cl)cc1`, the growth is 86.6% (inactive).

Take `Oc1ccc2ccccc2c1N=Nc1nccs1`: the growth was 38.1% (inactive).

As to `NC(=S)N/N=C\c1nccc2c(N)cccc12`, the growth was 44.6% (inactive).

With `COC(=O)C(=[N+]=[N-])C(=O)c1ccc([N+](=O)[O-])o1`, the growth was 109% (inactive).

For the molecule `OC(c1cc(-c2ccc(C(F)(F)F)cc2)nc(C(F)(F)F)c1)C1CCCCN1` (stereo unspecified), the growth was -76.1% (active) and -93.1% (active) and 45.2% (inactive).

For the molecule `O=C1Nc2ccc(Br)cc2C1=O`, the growth is 108% (inactive).

With `Nc1cccc2cccc([N+](=O)[O-])c12`, the growth is 96.4% (inactive).

On to `COc1cccc2c1C(=O)c1c(O)c3c(c(O)c1C2=O)C[C@@](O)(C(=O)CO)C[C@@H]3OC1CC(OC(C)=O)C(OC(C)=O)C(C)O1` (stereo partly specified), for which the growth was -8.16% (active).

`O=C1C=CC(=O)N1c1ccccc1`: the growth is 117% (inactive).

Take `CCOC(=O)C1=C(C(=O)c2ccccc2)C(c2cccc([N+](=O)[O-])c2)C(C(=O)c2ccccc2)=C(C(=O)OCC)N1`: the growth is 95.6% (inactive).

Regarding `N#C/C(=N\Nc1ccc(Cl)cc1)C(=O)C1CC1`, the growth was 53.9% (inactive).

Consider `Cc1cc(N/N=C/c2ccccn2)nc2ccccc12`, for which the growth was 18.1% (inactive).

Take `O=C1C(=O)c2cccnc2-c2ncccc21`: the growth was -9.12% (active).

Take `CC(CSc1n[nH]c(=S)s1)c1ccccc1` (stereo unspecified): the growth is 116% (inactive).

Take `CC/C(=C(/CC)c1ccc(O)cc1)c1ccc(O)cc1`: the growth is 60.1% (inactive).

On to `CCOC(=O)C1=NN(c2ccccc2)C(=O)/C1=C\N1C(=O)/C(=C/c2cccc(O)c2)SC1=S`, for which the growth is 111% (inactive).
